These sequences were tested against B52 (SRp55) full length (Drosophila melanogaster, UniProt P26686 P26686:1-350) (assay: EMSA; almost a factor of three). Conditions: tags: baculovirus/Sf9 expressed, SR protein purification; label: 32P-UTP; ssRNA.
B52 (SRp55) full length, sequence (P26686 other isoform, or with tags, fused parts or gaps): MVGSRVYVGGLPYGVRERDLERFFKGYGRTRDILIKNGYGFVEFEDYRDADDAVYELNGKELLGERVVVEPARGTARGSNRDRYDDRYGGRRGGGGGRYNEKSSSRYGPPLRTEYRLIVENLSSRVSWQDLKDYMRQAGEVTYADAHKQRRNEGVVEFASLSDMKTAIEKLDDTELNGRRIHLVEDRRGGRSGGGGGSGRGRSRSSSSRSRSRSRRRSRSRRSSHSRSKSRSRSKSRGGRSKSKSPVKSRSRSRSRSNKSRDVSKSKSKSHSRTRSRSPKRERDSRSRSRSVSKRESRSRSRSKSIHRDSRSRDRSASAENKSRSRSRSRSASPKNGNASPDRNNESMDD
Description: All binding assays were performed in 20 μl volume in 1× binding buffer described above. A typical binding assay using labeled RNA contains about 20 finole of ³²P-labeled RNA probe and differing amounts (1-10 pmole) of B52 protein. A typical binding assay using the truncated versions of B52 contains 1 μl of the ³⁵S-labeled translation reaction mixture with 2 pmoles of unlabeled RNA transcript (the final concentration of RNAs in this reaction was 100 nM and concentration of the labeled B52 proteins was much lower). The reactions were allowed to equilibrate for 15-20 minutes at ambient temperature before being subjected to filter binding, gel shift, or UV crosslinking.
To determine the sequence/structure requirements for binding by B52, deletion and substitution mutations, and antisense constructs of BBS were designed in light of the shared sequence motif and predicted secondary structures (FIG. 4). These short RNA transcripts were produced by in vitro transcription of synthetic templates, and their affinity to B52 was assayed by band shift.
For GGACGAUCAACCAGGCGACAGU, the binding signal was ~3 fold lower affinity than BBS-II.
